Source: PubChem BioAssay AID1159580 (chemical genetic matrix, 2015)
Values joined by “and” are separate entries in the source; they are usually repeats but may differ in a detail not shown here. Equal values may be shown once. Hit rate of the full screen: of about 5,500 compounds, about 2,000 (36%) were called active. About 18% were inconclusive and are not listed. Cut-off read from the data, not from the text of the source: active = normalized growth mostly below about 0.91 (no sharp cut-off); inconclusive = no clear call, values can overlap the other calls; inactive = mostly above about 0.92. The list shows a part of the results.

Test: chemical genetic growth profiling, strain panel (AID 1159580);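 note: tested at 20 µM; growth read once vehicle control cultures reached saturation at 30 °C; 1 = growth at the plate median or of vehicle wells; lower values mean less growth of the strain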
Settings: growth OD
[1] = S. cerevisiae deletion strains, locus YBR021W, strain FUR4, active compounds read low
[2] = S. cerevisiae deletion strains, locus YBR229C, strain ROT2, active compounds read low
[3] = S. cerevisiae deletion strains, locus YCL029C, strain bik1, active compounds read low
[4] = S. cerevisiae deletion strains, locus YDL035C, strain GPR1, active compounds read low
[5] = S. cerevisiae deletion strains, locus YDL074C, strain BRE1, active compounds read low
[6] = S. cerevisiae deletion strains, locus YDL101C, strain DUN1, active compounds read low
[7] = S. cerevisiae deletion strains, locus YDL185W, strain tfp1, active compounds read low
[8] = S. cerevisiae deletion strains, locus YDL192W, strain arf1, active compounds read low
[9] = S. cerevisiae deletion strains, locus YDR101C, strain arx1, active compounds read low
[10] = S. cerevisiae deletion strains, locus YDR150W, strain NUM1, active compounds read low
[11] = S. cerevisiae deletion strains, locus YDR162C, strain NBP2, active compounds read low
[12] = S. cerevisiae deletion strains, locus YDR318W, strain mcm21, active compounds read low
[13] = S. cerevisiae deletion strains, locus YDR388W, active compounds read low
[14] = S. cerevisiae deletion strains, locus YDR502C, strain sam2, active compounds read low
[15] = S. cerevisiae deletion strains, locus YEL061C, strain CIN8, active compounds read low
[16] = S. cerevisiae deletion strains, locus YER110C, active compounds read low
[17] = S. cerevisiae deletion strains, locus YER155C, strain BEM2, active compounds read low
[18] = S. cerevisiae deletion strains, locus YER167W, strain BCK2, active compounds read low
[19] = S. cerevisiae deletion strains, locus YGL078C, strain dbp3, active compounds read low
[20] = S. cerevisiae deletion strains, locus YGL086W, strain mad1, active compounds read low
[21] = S. cerevisiae deletion strains, locus YGL248W, strain PDE1, active compounds read low
[22] = S. cerevisiae deletion strains, locus YGR078C, strain PAC10, active compounds read low
[23] = S. cerevisiae deletion strains, locus YGR135W, strain pre9, active compounds read low
[24] = S. cerevisiae deletion strains, locus YGR252W, strain gcn5, active compounds read low
[25] = S. cerevisiae deletion strains, locus YHR030C, strain SLT2, active compounds read low
[26] = S. cerevisiae deletion strains, locus YHR079C, strain IRE1 (second series), active compounds read low
[27] = S. cerevisiae deletion strains, locus YHR079C, strain IRE1, active compounds read low
[28] = S. cerevisiae deletion strains, locus YHR094C, strain hxt1, active compounds read low
[29] = S. cerevisiae deletion strains, locus YHR129C, strain ARP1, active compounds read low
[30] = S. cerevisiae deletion strains, locus YHR200W, strain rpn10, active compounds read low
[31] = S. cerevisiae deletion strains, locus YIL066C, strain RNR3, active compounds read low
[32] = S. cerevisiae deletion strains, locus YIL073C, strain SPO22, active compounds read low
[33] = S. cerevisiae deletion strains, locus YIL125W, strain kgd1, active compounds read low
[34] = S. cerevisiae deletion strains, locus YIR030C, strain dcg1, active compounds read low
[35] = S. cerevisiae deletion strains, locus YJL095W, strain BCK1, active compounds read low
[36] = S. cerevisiae deletion strains, locus YJL134W, strain LCB3, active compounds read low
[37] = S. cerevisiae deletion strains, locus YJL168C, strain set2, active compounds read low
[38] = S. cerevisiae deletion strains, locus YJL187C, strain SWE1 (second series), active compounds read low
[39] = S. cerevisiae deletion strains, locus YJR043C, strain POL32, active compounds read low
[40] = S. cerevisiae deletion strains, locus YJR066W, strain TOR1, active compounds read low
[41] = S. cerevisiae deletion strains, locus YKL009W, strain mrt4, active compounds read low
[42] = S. cerevisiae deletion strains, locus YKL068W, active compounds read low
[43] = S. cerevisiae deletion strains, locus YKL085W, strain MDH1 (second series), active compounds read low
[44] = S. cerevisiae deletion strains, locus YKL085W, strain MDH1, active compounds read low
[45] = S. cerevisiae deletion strains, locus YKR001C, strain vps1, active compounds read low
[46] = S. cerevisiae deletion strains, locus YLR039C, strain RIC1, active compounds read low
[47] = S. cerevisiae deletion strains, locus YLR058C, strain SHM2, active compounds read low
[48] = S. cerevisiae deletion strains, locus YLR102C, strain apc9, active compounds read low
[49] = S. cerevisiae deletion strains, locus YLR113W, strain HOG1, active compounds read low
[50] = S. cerevisiae deletion strains, locus YLR262C, strain YPT6, active compounds read low
[51] = S. cerevisiae deletion strains, locus YLR268W, strain sec22, active compounds read low
[52] = S. cerevisiae deletion strains, locus YLR330W, strain CHS5, active compounds read low
[53] = S. cerevisiae deletion strains, locus YLR342W, strain FKS1 (second series), active compounds read low
[54] = S. cerevisiae deletion strains, locus YLR371W, strain rom2, active compounds read low
[55] = S. cerevisiae deletion strains, locus YLR418C, strain cdc73, active compounds read low
[56] = S. cerevisiae deletion strains, locus YML016C, strain PPZ1, active compounds read low
[57] = S. cerevisiae deletion strains, locus YML032C, strain rad52, active compounds read low
[58] = S. cerevisiae deletion strains, locus YML124C, strain tub3, active compounds read low
[59] = S. cerevisiae deletion strains, locus YMR078C, strain ctf18, active compounds read low
[60] = S. cerevisiae deletion strains, locus YMR223W, strain ubp8, active compounds read low
[61] = S. cerevisiae deletion strains, locus YMR307W, strain GAS1, active compounds read low
[62] = S. cerevisiae deletion strains, locus YNL067W, strain RPL9B, active compounds read low
[63] = S. cerevisiae deletion strains, locus YNL153C, strain GIM3, active compounds read low
[64] = S. cerevisiae deletion strains, locus YNL183C, strain NPR1, active compounds read low
[65] = S. cerevisiae deletion strains, locus YNL233W, strain BNI4, active compounds read low
[66] = S. cerevisiae deletion strains, locus YNL250W, strain rad50, active compounds read low
[67] = S. cerevisiae deletion strains, locus YNL271C, strain bni1, active compounds read low
[68] = S. cerevisiae deletion strains, locus YNL298W, strain CLA4, active compounds read low
[69] = S. cerevisiae deletion strains, locus YNL307C, strain MCK1, active compounds read low
[70] = S. cerevisiae deletion strains, locus YNL322C, strain KRE1, active compounds read low
[71] = S. cerevisiae deletion strains, locus YNR052C, strain pop2, active compounds read low
[72] = S. cerevisiae deletion strains, locus YOL006C, strain TOP1, active compounds read low
[73] = S. cerevisiae deletion strains, locus YOL012C, strain htz1
[74] = S. cerevisiae deletion strains, locus YOL147C, strain pex11, active compounds read low
[75] = S. cerevisiae deletion strains, locus YOR061W, strain CKA2, active compounds read low
[76] = S. cerevisiae deletion strains, locus YOR069W, strain VPS5, active compounds read low
[77] = S. cerevisiae deletion strains, locus YOR136W, strain idh2, active compounds read low
[78] = S. cerevisiae deletion strains, locus YOR144C, strain elg1, active compounds read low
[79] = S. cerevisiae deletion strains, locus YOR184W, strain ser1, active compounds read low
[80] = S. cerevisiae deletion strains, locus YOR231W, strain MKK1, active compounds read low
[81] = S. cerevisiae deletion strains, locus YOR316C, strain cot1, active compounds read low
[82] = S. cerevisiae deletion strains, locus YPL256C, strain CLN2, active compounds read low
[83] = S. cerevisiae deletion strains, locus YPR119W, strain clb2, active compounds read low
[84] = S. cerevisiae deletion strains, locus YPR141C, strain kar3, active compounds read low
[85] = S. cerevisiae deletion strains, locus YPR163C, strain tif3, active compounds read low
[86] = S. cerevisiae deletion strains, locus YPR167C, strain met16, active compounds read low
[87] = S. cerevisiae deletion strains, strain wtn01, active compounds read low

Measured: normalized growth

C[N+]1(C)CCCC(OC(=O)C(O)(c2ccccc2)c2ccccc2)C1 (centres undefined)
inactive: [1] 1.01 | [2] 1.01 | [3] 0.988 | [4] 1.02 | [5] 1.01 | [6] 0.999 | [7] 0.961 | [8] 0.983 | [9] 1 | [10] 1 | [11] 1.01 | [12] 0.976 | [13] 0.997 | [14] 0.989 | [15] 0.999 | [16] 0.968 | [17] 1 | [18] 0.995 | [19] 0.976 | [20] 1.02 | [21] 1 | [22] 1 | [23] 0.937 | [24] 0.936 | [25] 1 and 1.03 | [26] 0.982 | [27] 1.02 | [28] 0.996 | [29] 1 | [30] 0.975 | [31] 1.01 | [32] 0.937 | [33] 0.997 | [34] 0.978 | [35] 0.969 and 1.02 | [36] 1 | [37] 0.998 | [38] 1.01 | [39] 1.03 | [40] 0.986 | [41] 1 | [42] 0.991 | [43] 0.97 | [44] 0.97 | [45] 0.99 | [46] 0.94 | [47] 0.998 | [48] 0.982 | [49] 1.02 | [50] 0.979 | [51] 0.996 | [52] 0.994 | [53] 1.01 | [54] 0.985 | [55] 0.969 | [56] 1 | [57] 0.996 | [58] 0.991 | [59] 0.97 | [60] 0.951 | [61] 1.03 | [62] 0.997 | [63] 1 | [64] 0.983 | [65] 0.997 | [66] 0.962 | [67] 0.981 | [68] 0.968 | [69] 0.981 | [70] 0.99 | [71] 0.975 | [72] 0.969 | [73] 0.94 | [74] 0.993 | [75] 0.999 | [76] 1 | [77] 0.996 | [78] 0.993 | [79] 0.981 | [80] 1.02 | [81] 0.983 | [82] 1.03 | [83] 0.979 | [84] 0.983 | [85] 0.984 | [86] 0.987 | [87] 0.975

O=C1C(=O)c2ccccc2C(O)=C1C1CCC(c2ccc(Cl)cc2)CC1 (centres undefined)
inactive: S. cerevisiae deletion strains, locus YAL013W, strain DEP1, active compounds read low 1.01 | [1] 0.992 | [2] 0.985 | [3] 0.992 | [4] 0.993 | [5] 0.975 | [6] 0.996 | S. cerevisiae deletion strains, locus YDL134C, strain PPH21, active compounds read low 0.983 | [7] 1.01 | [8] 0.997 | [9] 0.991 | [10] 1.01 | [11] 0.997 | [12] 0.98 | [13] 0.981 | [14] 1 | [15] 0.996 | [16] 0.991 | [17] 0.983 | [18] 1.01 | [19] 1 | [20] 0.988 | [21] 0.998 | [22] 0.996 | [23] 0.991 | S. cerevisiae deletion strains, locus YGR229C, strain SMI1, active compounds read low 1 | [24] 0.946 | [25] 0.998 and 1.01 | [26] 0.987 | [27] 1.01 | [28] 0.98 | [29] 0.988 | [30] 0.981 | [31] 0.989 | [32] 0.884 | [33] 0.996 | [34] 0.997 | [35] 0.949 and 1.01 | [36] 0.988 | [37] 0.977 | [38] 0.992 | [39] 1 | [40] 0.963 | S. cerevisiae deletion strains, locus YJR075W, strain HOC1, active compounds read low 0.996 | [41] 0.997 | [42] 0.997 | [43] 0.989 | [44] 0.989 | S. cerevisiae deletion strains, locus YKL190W, strain CNB1, active compounds read low 0.99 | [45] 0.947 | [46] 0.876 | [47] 0.988 | [48] 0.988 | [49] 1.05 | [50] 0.936 | [51] 0.972 | [52] 0.988 | [53] 0.951 | [54] 1 | [55] 0.987 | [56] 0.969 | [57] 1.01 | [58] 0.994 | [59] 0.974 | [60] 0.981 | S. cerevisiae deletion strains, locus YMR263W, strain SAP30, active compounds read low 0.999 | [61] 0.924 | [62] 0.997 | S. cerevisiae deletion strains, locus YNL128W, strain TEP1, active compounds read low 1.01 | [63] 0.989 | [64] 0.977 | [65] 0.987 | [66] 0.997 | [67] 0.991 | [68] 0.996 | [70] 1 | [71] 0.982 | [72] 0.903 | [73] 1.05 | [74] 0.986 | [75] 0.98 | [76] 0.991 | [77] 1 | [78] 0.988 | [79] 0.984 | [80] 1.03 | [81] 0.991 | S. cerevisiae deletion strains, locus YPL055C, strain LGE1, active compounds read low 0.996 | S. cerevisiae deletion strains, locus YPL241C, strain CIN2, active compounds read low 0.997 | [82] 1.03 | [83] 0.984 | [84] 1 | [85] 0.993 | [86] 0.995 | [87] 0.998 | S. cerevisiae strains, strain wild type, active compounds read low 0.999
active: [69] 0.836
